Records with an inconclusive call do not appear. Calls of active or inactive are those of the source. Unless noted, calls come from the whole dose curve.
How the values were obtained:
[1] = Nuclear factor erythroid 2-related factor 2/antioxidant responsive element (Nrf2/ARE) small molecule agonists: qHTS cell viability counter screen in human keratinocytes (AID 1919968; active = well fitted curve in the direction sought with a large enough effect in the repeat runs; an effect the other way counts as inactive or inconclusive; note: nearly all actives have a fitted effect of over 55% in size; note: potency is the fitted concentration of half-maximal effect)
In short: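 Cells of the KeratinoSens line were plated at 1,500 per well and left for 5 h before compound transfer from DMSO stocks. After a 23 h incubation (37 C, 5% CO2), CellTiter-Fluor was added. Signal was taken as fluorescence intensity 1 h later.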

[2] = biological target: KiSS-1 receptor (Homo sapiens) (UniProt Q969F8); assay: Human kisspeptin (KISS1R) small molecule agonists, calcium flux assay in KISS1R-HEK293 cells (AID 1920064; active = well fitted curve in the direction sought with a large enough effect in the repeat runs; an effect the other way counts as inactive or inconclusive)
Sequence of KiSS-1 receptor (Homo sapiens) (Q969F8 whole entry, looked up): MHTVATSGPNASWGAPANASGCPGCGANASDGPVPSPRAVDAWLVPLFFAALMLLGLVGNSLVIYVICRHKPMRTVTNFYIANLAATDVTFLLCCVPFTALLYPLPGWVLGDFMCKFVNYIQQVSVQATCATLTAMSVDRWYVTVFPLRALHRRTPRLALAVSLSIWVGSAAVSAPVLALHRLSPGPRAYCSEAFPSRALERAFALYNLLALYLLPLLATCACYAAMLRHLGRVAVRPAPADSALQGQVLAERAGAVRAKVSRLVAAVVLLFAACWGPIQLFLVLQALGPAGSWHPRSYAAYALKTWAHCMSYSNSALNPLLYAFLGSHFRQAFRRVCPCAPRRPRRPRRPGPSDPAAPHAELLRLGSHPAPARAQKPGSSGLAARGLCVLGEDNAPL
In short: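 Cell line: HEK293, stable human KISS1R. Dye loading 1 h at 37 C after 18 h culture. Read: kinetic fluorescence, 480/540 nm, 3 min at 1 s intervals.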

[3] = p53 small molecule agonists, cell-based qHTS assay with human liver microsomes (AID 1963577)
In short: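 Compounds act here after metabolic activation: human liver microsomes and NADPH, both at 0.5 mg/mL final, were co-added to p53RE-bla cells. Incubation ran 16 h at 37 C, followed by LiveBLAzer detection.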

[4] = p53 small molecule agonists, cell-based qHTS assay with rat liver microsomes (AID 1963578)
In short: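 Read-out is beta-lactamase reporter fluorescence (LiveBLAzer, 2 h, room temperature, dark) in p53RE-bla cells treated 16 h at 37 C with compound, rat liver microsomes and NADPH, both 0.5 mg/mL final.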

[5] = p53 small molecule agonists, cell-based qHTS assay with human liver microsomes: qHTS cell viability counter screen (AID 1963579); note: nearly all actives have a fitted effect of over 45% in size
In short: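 Cells carrying the p53 response-element beta-lactamase reporter are treated for 16 h at 37 C with test compounds in the presence of human liver microsomes and NADPH (both 0.5 mg/mL final); ATP-based CellTiter-Glo luminescence then reports viability.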

[6] = p53 small molecule agonists, cell-based qHTS assay with rat liver microsomes: qHTS cell viability counter screen (AID 1963580); note: nearly all actives have a fitted effect of over 45% in size
In short: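 Cytotoxicity counter screen: intracellular ATP read by CellTiter-Glo luminescence in the p53 reporter wells. HCT-116 p53RE-bla cells were treated for 16 h at 37 C alongside rat liver microsomes and NADPH, each 0.5 mg/mL final.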

[7] = p53 small molecule agonists, cell-based qHTS assay: qHTS cell viability counter screen (AID 1963581); note: nearly all actives have a fitted effect of over 45% in size
In short: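 ATP content measured by luminescence in HCT-116 p53RE-bla cells treated 16 h at 37 C, same wells as the reporter screen.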

[8] = p53 small molecule agonists, cell-based qHTS assay (AID 1963582; active = well fitted activation curve with a large enough effect in the signal ratio in the repeat runs, not every such curve was filed as active; the % refers to the signal ratio)
In short: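 16 h compound exposure (37 C) of p53 response element–bla cells, preceded by 5 h recovery at 37 C/5% CO2; read-out via LiveBLAzer B/G FRET substrate, 2 h RT, fluorescence intensity.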

[9] = biological target: 5-hydroxytryptamine receptor 2A (Homo sapiens) (UniProt P28223); assay: 5-hydroxytryptamine receptor 2A (HTR2A) small molecule antagonists, cell-based qHTS assay (AID 1963586); note: nearly all actives have a fitted effect of over 45% in size
Sequence of 5-hydroxytryptamine receptor 2A (Homo sapiens) (P28223 whole entry, looked up): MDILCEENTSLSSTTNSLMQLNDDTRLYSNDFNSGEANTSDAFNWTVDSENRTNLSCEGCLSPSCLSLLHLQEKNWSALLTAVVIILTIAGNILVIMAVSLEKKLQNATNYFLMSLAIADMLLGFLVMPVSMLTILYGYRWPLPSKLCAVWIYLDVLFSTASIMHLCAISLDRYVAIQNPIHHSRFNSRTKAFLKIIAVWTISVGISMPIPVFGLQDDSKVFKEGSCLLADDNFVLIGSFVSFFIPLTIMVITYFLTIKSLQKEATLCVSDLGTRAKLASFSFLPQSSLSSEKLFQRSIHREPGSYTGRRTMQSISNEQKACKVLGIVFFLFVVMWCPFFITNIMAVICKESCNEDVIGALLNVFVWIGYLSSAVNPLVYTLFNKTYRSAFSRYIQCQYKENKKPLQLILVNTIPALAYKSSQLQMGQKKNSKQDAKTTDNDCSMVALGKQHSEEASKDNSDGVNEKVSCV
In short: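 CHO cells stably expressing human HTR2A were plated for 18 h at 37 C, then loaded with calcium dye for 1 h. Compounds were preincubated 5 min at room temperature before DOI (4 nM solution) was added. Kinetic fluorescence was read for 3 min.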

[10] = biological target: 5-hydroxytryptamine receptor 2A (Homo sapiens) (UniProt P28223); assay: 5-hydroxytryptamine receptor 2A (HTR2A) small molecule agonists, cell-based qHTS assay (AID 1963587); note: nearly all actives have a fitted effect of over 30% in size
In short: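 Kinetic calcium-flux fluorescence (2 min, 1 sec intervals) after compound addition in agonist mode. HTR2A-CHO cells were cultured 18 h, then dye-loaded 1 h at 37 C.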

[11] = biological target: Muscarinic acetylcholine receptor M1 (Homo sapiens) (UniProt P11229); assay: Cholinergic receptor muscarinic 1 (CHRM1) small molecule antagonists, cell-based qHTS assay (AID 1963588); note: nearly all actives have a fitted effect of over 40% in size; note: potency is the fitted concentration of half-maximal effect
Sequence of Muscarinic acetylcholine receptor M1 (Homo sapiens) (P11229 whole entry, looked up): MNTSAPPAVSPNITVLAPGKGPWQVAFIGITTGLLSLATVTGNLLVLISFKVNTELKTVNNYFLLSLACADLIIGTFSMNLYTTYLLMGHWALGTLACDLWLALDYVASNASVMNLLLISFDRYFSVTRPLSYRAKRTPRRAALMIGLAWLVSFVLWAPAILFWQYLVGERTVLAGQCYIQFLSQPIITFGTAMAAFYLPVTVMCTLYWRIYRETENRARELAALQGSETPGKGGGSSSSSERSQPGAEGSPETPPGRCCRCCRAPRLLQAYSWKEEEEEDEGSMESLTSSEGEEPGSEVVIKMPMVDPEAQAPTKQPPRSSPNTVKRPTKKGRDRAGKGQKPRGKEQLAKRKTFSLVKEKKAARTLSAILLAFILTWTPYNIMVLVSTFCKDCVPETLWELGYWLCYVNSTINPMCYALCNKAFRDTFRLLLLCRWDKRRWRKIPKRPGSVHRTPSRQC
In short: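 Compounds were tested at 15 concentrations in three independent runs. Dye-loaded CHRM1-CHO cells were exposed 5 min at room temperature before stimulation by acetylcholine added at 50nM. Intracellular calcium was read kinetically on FDSS for 3 min.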

[12] = biological target: Muscarinic acetylcholine receptor M1 (Homo sapiens) (UniProt P11229); assay: Cholinergic receptor muscarinic 1 (CHRM1) small molecule agonists, cell-based qHTS assay (AID 1963589); note: nearly all actives have a fitted effect of over 35% in size
In short: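 Homogeneous fluorescence calcium flux, agonist mode. Human M1-expressing CHO cells; compound dosed at 15 concentrations, three independent runs; signal sampled every 1 sec.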

[13] = cAMP Responsive Elements (CRE) small molecule agonists, cell-based qHTS assay (AID 1963590)
In short: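 HEK 293T cells stably bearing CRE-bla were plated at 2,000 cells per well and rested 18 h. Compounds, positive controls or DMSO were added for 3 h at 37 C. LiveBLAzer B/G substrate was then loaded for 2 h at room temperature.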

[14] = biological target: D(2) dopamine receptor (Homo sapiens) (UniProt P14416); assay: Dopamine D2 receptor (DRD2) small molecule agonists, cell-based qHTS assay (AID 1963594); note: nearly all actives have a fitted effect of over 35% in size
Sequence of D(2) dopamine receptor (Homo sapiens) (P14416 whole entry, looked up): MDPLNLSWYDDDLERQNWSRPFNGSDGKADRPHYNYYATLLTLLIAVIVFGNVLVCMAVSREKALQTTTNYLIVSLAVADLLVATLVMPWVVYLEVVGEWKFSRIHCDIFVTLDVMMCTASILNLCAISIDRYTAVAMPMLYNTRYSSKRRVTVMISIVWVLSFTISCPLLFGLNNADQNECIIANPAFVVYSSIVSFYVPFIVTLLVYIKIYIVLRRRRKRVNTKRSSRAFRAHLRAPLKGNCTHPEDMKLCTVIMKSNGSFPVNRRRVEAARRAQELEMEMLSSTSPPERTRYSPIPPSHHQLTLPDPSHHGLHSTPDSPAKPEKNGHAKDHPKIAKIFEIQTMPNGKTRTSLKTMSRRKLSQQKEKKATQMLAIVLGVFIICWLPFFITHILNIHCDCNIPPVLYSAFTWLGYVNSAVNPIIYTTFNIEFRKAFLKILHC
In short: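 cAMP accumulation in DRD2-HEK293 cells measured by HTRF after 1 h detection; compounds added 10 min before NKH477 (200nM […]) forskolin-analogue stimulation, 30 min at room temperature, with Ro20-1724 present at 0.1 mM final.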

[15] = biological target: D(2) dopamine receptor (Homo sapiens) (UniProt P14416); assay: Dopamine D2 receptor (DRD2) small molecule antagonists, cell-based qHTS assay (AID 1963595; active = well fitted inhibition curve with a large enough effect in the signal ratio in the repeat runs, with a control signal flat; the % refers to the signal ratio)
In short: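 In this cell-based antagonist screen, compounds act for 10 min at room temperature before a 30 min challenge with 12 nM quinpirole and 200 nM NKH477. cAMP is quantified by HTRF competition in DRD2-HEK293 cells containing 0.1 mM Ro20-1724.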

[16] = G protein-coupled receptor (GPCR) small molecule agonists, calcium flux assay: HEK293 wild type cell line counter screen (AID 1920065)
In short: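 Tox21 10K compounds, 15 concentrations each in triplicate, pin-transferred in DMSO onto dye-loaded cells; kinetic read at 480/540 nm for 3 min, 1 s intervals.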

[17] = biological target: Beta-2 adrenergic receptor (Homo sapiens) (UniProt P07550); assay: Adrenergic beta2 receptor (ADRB2) small molecule antagonists, cell-based qHTS assay (AID 1963592); note: series mostly up to about 92 µM; nearly all actives have a fitted effect of over 50% in size
Sequence of Beta-2 adrenergic receptor (Homo sapiens) (P07550 whole entry, looked up): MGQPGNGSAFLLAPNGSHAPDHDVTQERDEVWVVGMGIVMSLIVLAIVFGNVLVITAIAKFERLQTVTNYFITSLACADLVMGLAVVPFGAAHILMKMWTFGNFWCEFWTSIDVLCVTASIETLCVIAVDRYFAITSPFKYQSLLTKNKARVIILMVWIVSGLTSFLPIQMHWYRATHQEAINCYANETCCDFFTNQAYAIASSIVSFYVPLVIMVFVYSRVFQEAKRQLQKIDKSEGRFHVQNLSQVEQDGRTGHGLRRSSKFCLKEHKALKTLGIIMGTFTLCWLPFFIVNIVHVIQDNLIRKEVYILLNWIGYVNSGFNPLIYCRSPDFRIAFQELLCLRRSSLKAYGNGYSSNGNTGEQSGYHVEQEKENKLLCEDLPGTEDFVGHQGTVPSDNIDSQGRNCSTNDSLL
In short: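 Assay format: CHO-ADRB2 cells, 18-20hr seeding at 37C/5% CO2, then compound plus 1nM isoproterenol agonist mix for 0.5hr RT. Homogeneous time-resolved fluorescence cAMP detection after 1hr, expressed as 665/615 nm ratio.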

[18] = biological target: Beta-2 adrenergic receptor (Homo sapiens) (UniProt P07550); assay: Adrenergic beta2 receptor (ADRB2) small molecule agonists, cell-based qHTS assay (AID 1963593);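 note: CHO cells stably overexpressing human ADRB2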
In short: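 CHO cells stably over-expressing ADRB2 were plated overnight at 37C, then dosed with compounds plus a stimulation mix containing 100uM IBMX and 25uM Ro-20-1724 for 0.5hr at room temperature. cAMP was measured by HTRF competition, 1hr.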

[19] = cAMP Responsive Elements (CRE) small molecule antagonists, cell-based qHTS assay (AID 1963591; active = well fitted inhibition curve with a large enough effect in the signal ratio in the repeat runs, not every such curve was filed as active; the % refers to the signal ratio)
In short: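 First, CRE-bla HEK293T cells settled 18 h at 37 C. Next, compound and 0.25 uM final NKH477 were applied for 3 h. Last, LiveBLAzer B/G substrate was loaded for 2 h at room temperature.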

Measured: Potency

CC(C)Nc1nc(N)nc(Cl)n1
inactive: [1] | [2] | [3] | [4] | [5] | [6] | [7] | [8] | [9] | [10] | [11] | [12] | [13] | [14] | [15]

CCCCCCCCCCc1ccccc1
inactive: [1] | [2] | [16] | [4] | [5] | [6] | [7] | [8] | [9] | [10] | [11] | [12] | [13] | [17] | [15]

C=C/C(C)=C/C/C=C(\C)CCC=C(C)C
inactive: [1] | [2] | [3] | [4] | [5] | [7] | [9] | [10] | [11] | [12] | [17] | [18] | [14] | [15]

CCCCN(CCCC)C(=O)N(CCCC)CCCC
inactive: [1] | [16] | [3] | [4] | [5] | [6] | [7] | [8] | [9] | [10] | [11] | [12] | [19] | [17] | [18]

CCN(CC)c1ccc(N)cc1
inactive: [2] | [16] | [3] | [4] | [6] | [7] | [8] | [9] | [10] | [11] | [12] | [17]
active: [1] 22.3 µM

C/C(=C\C(C)CC(C)CC(C)C)C1CC(=O)OC1=O (stereo not given)
inactive: [1] | [2] | [3] | [4] | [5] | [6] | [7] | [9] | [10] | [11] | [12] | [13] | [17] | [14] | [15]

C=CCn1c(=O)n([C@@H]2O[C@H](CO)[C@@H](O)[C@H]2O)c2nc(N)[nH]c(=O)c21
inactive: [1] | [2] | [16] | [3] | [4] | [6] | [7] | [8] | [9] | [10] | [11] | [12] | [13] | [19] | [17] | [15]

CCOC(=O)c1ccc(OC(=O)CCCCCN=C(N)N)cc1
active: [11] 7.29 µM
inactive: [1] | [2] | [16] | [3] | [5] | [6] | [7] | [8] | [10] | [12] | [13] | [19] | [17] | [18] | [14]

N#CCc1ccc(Cl)cc1Cl
inactive: [1] | [2] | [16] | [3] | [4] | [6] | [7] | [8] | [9] | [10] | [11] | [12] | [13] | [19] | [17] | [15]

Reference: PubChem BioAssay (Tox21)
